Among the data in PubChem BioAssay are composite z-score, composite Z-score and z-score values, retold here.

Each structure is given as a SMILES string. Activity calls are given as the source filed them.

The target in one assay is Albumin (Bos taurus) (UniProt P02769). Briefly: compounds binding labelled BSA control protein – biochemical, small-molecule microarray, Alexa647 label, 635/667 nm fluorescence, artefact control for SMM control protein annotation, profiling panel (AID 1118).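 Also: score merges 667 nm emission intensity and signal-to-noise per printed compound spot.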 The conditions noted are these: BSA-A647 binding, fluorescence 635 nm, higher = more signal.
Chain of Albumin (Bos taurus) (P02769 whole entry, looked up): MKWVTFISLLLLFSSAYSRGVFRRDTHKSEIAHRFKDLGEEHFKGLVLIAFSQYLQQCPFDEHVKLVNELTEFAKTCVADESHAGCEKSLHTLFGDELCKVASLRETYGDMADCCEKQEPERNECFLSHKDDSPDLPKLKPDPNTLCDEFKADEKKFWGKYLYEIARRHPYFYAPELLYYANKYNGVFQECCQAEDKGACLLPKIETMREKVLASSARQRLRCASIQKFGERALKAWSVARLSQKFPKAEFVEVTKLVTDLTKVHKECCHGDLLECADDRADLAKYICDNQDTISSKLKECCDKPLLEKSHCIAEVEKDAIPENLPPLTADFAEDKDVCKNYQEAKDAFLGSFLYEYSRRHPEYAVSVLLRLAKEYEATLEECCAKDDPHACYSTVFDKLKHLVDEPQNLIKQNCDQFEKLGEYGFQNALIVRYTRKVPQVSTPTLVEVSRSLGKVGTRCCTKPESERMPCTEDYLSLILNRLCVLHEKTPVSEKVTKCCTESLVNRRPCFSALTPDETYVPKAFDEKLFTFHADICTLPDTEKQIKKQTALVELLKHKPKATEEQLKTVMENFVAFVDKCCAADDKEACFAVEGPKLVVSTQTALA
Assay [1] in a line: probe aXIP binding to arrayed compounds – biochemical, NeuroSMM set, 635/667 nm fluorescence, primary screen (AID 1119).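 Also: probe is the protein aXip251-270 applied at 1 µg/mL to compound-printed slides; binding of probe to printed compounds measured as 667 nm fluorescence plus signal to noise.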 The conditions noted are these: small-molecule microarray, higher = more signal, called active from +8 up or from −8 down.
A short description of assay [2]: probe aNOTCH3 binding on compound microarray – biochemical, small-molecule microarray, 635/667 nm fluorescence, primary screen (AID 1120).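 Also: probe is a biotin-tagged antibody raised against NOTCH3 rather than NOTCH3 protein; score merges spot fluorescence near 667 nm with spot signal to noise.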 The conditions noted are these: higher = more signal.
A short description of assay [3]: probe aNOTCH2 binding on compound microarray – biochemical, small-molecule microarray, 635/667 nm fluorescence, primary screen (AID 1121).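 Also: score merges feature fluorescence read at 667 nm with its signal to noise.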 To be noted: higher = more signal.
Assay [4] addresses Carbonic anhydrase 2 (Homo sapiens) (UniProt P00918). Briefly: compounds binding carbonic anhydrase 2 – biochemical, small-molecule microarray, Alexa647-labelled CAII, profiling panel (AID 1122). To be noted: CAII-A647 binding fluorescence, higher = more signal.
Assay [5] can be described thus: COS7 lysate on small-molecule microarray, probe aHis, 635 nm (AID 1123).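 Also: z-score combines 667nm fluorescence intensity with signal-to-noise per printed compound spot.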 To be noted: COS7 cell lysate, fluorescence, higher = more signal.
A short description of assay [6]: probe aLAP1 signal on lysate-treated microarray – cell lysate, small-molecule microarray, COS7 lysate, primary screen (AID 1124).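 Also: lysate comes from COS7 cells expressing LAP1 and is applied at 0.3 µg/mL; score merges spot fluorescence near 667 nm with signal-to-noise over triplicate slides.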 The conditions noted are these: probe aLAP1, fluorescence, higher = more signal.
For the next assay, the system named is Sam68 (KHDRBS1). Briefly: compounds binding KHDRBS1 protein – biochemical, small-molecule microarray, 635 nm fluorescence, primary screen (AID 1125).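 Also: score merges 667 nm channel intensity with signal to noise over triplicate slides.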 To be noted: higher = more signal.
Assay [7] relates to Chordin-like protein 2 (CHRDL2). Put plainly: compounds binding chordin-like 2 – biochemical, small-molecule microarray, 635 nm fluorescence, primary screen (AID 1126).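 Also: printed compound slides probed with Chrdl2 protein at 4 µg/mL for 1 h at 4 C; score merges 667 nm emission intensity with signal to noise over three replicate slides.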 The conditions noted are these: fluorescence 635 nm, higher = more signal.
Assay [8] has as its target Concanavalin-A (Canavalia ensiformis) (UniProt P02866). Briefly: compounds binding concanavalin A lectin – biochemical, small-molecule microarray, Alexa647 label, 635 nm, artefact control for SMM control protein annotation, primary screen (AID 1127).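 Also: z combines 667 nm emission intensity with signal-to-noise across three replicate slides.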 To be noted: ConA-A647 binding fluorescence, higher = more signal.
Assay [9] in a line: compounds binding Alexa647 anti-His antibody – biochemical, small-molecule microarray, 635 nm fluorescence, artefact control for SMM control protein annotation, primary screen (AID 1128).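 Also: score merges feature fluorescence with signal-to-noise for each printed compound spot.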 The conditions noted are these: higher = more signal.
In assay [10] the test system is Human papillomavirus type 1a E7 protein (residues 1-88). Put plainly: HPV1a E7 small-molecule binders, primary screen, biochemical, small-molecule microarray, residues 1-88, 635 nm (AID 1129). The conditions noted are these: small-molecule microarray binding, fluorescence 635 nm; higher = more signal.
Assay [11] concerns the target Focal adhesion kinase 1 (Homo sapiens) (UniProt Q05397). Briefly: PTK2 protein binding on printed compound slides – biochemical, small-molecule microarray, 635/667 nm fluorescence, BSA, DTT, primary screen (AID 1130).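 Also: composite of spot emission at 667 nm and signal to noise over triplicate slides.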 To be noted: 635 nm fluorescence, higher = more signal.
Assay [12] concerns Fibrinogen (Alexa647-labelled). Briefly: Alexa647-fibrinogen binding to printed small molecules – biochemical, small-molecule microarray, 635/667 nm fluorescence, artefact control for SMM control-protein annotation, profiling panel (AID 1131).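 Also: z-score merges 667 nm fluorescence with per-spot signal-to-noise over triplicate slides.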 To be noted: fibrinogen-A647 binding fluorescence, higher = more signal.
The target of assay [13] is Follistatin (Homo sapiens) (UniProt P19883). Put plainly: FST protein binding to printed compounds – biochemical, small-molecule microarray, 635/667 nm fluorescence, primary screen (AID 1132). To be noted: 635 nm fluorescence, higher = more signal.
Chain of Follistatin (Homo sapiens) (P19883 whole entry, looked up): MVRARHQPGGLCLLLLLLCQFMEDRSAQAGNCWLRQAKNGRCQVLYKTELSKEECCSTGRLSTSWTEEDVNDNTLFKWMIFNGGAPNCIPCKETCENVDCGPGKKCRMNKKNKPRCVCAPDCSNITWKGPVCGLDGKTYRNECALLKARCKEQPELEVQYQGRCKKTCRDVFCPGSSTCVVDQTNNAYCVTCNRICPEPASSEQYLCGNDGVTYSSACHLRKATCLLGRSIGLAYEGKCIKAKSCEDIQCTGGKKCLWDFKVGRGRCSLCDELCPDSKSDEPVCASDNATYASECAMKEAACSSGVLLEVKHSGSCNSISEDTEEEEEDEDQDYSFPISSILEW
Assay [14] concerns the target Fibroblast growth factor 2 (Homo sapiens) (UniProt P09038). Briefly: basic fibroblast growth factor binding to printed compounds – biochemical, small-molecule microarray, 635/667 nm fluorescence, primary screen (AID 1133). To be noted: FGF2, fluorescence 635/667, higher = more signal.
Assay [15] can be described thus: JC-1 mitochondrial potential readout, lung cancer cells – cell-based, A549, JC-1 fluorescence, basal, 24 h, 100 nL, profiling panel (AID 1138).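 Also: A549 lung adenocarcinoma cells under basal conditions with no added stimulus; test concentration not given here.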 To be noted: higher = more signal.
In the next assay the test system is Lefty1. Briefly: Lefty1 protein binding to printed compounds – biochemical, small-molecule microarray, 635/667 nm fluorescence, primary screen (AID 1139). To be noted: fluorescence 635/667, higher = more signal.
The test system of assay [16] is wheat germ agglutinin (Triticum aestivum), Alexa647-labelled. Put plainly: Alexa647-WGA lectin binding to printed small molecules – biochemical, small-molecule microarray, 635/667 nm fluorescence, artefact control for SMM control-protein annotation, profiling panel (AID 1140).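 Also: score merges 667 nm feature emission with signal to noise over triplicate slides.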 The conditions noted are these: WGA-A647 binding, 635 nm fluorescence, higher = more signal.

Assay [17] concerns the target Luciferin 4-monooxygenase (Photinus pyralis) (UniProt P08659). Put plainly: inhibition of purified Photinus pyralis luciferase – biochemical, luminescence, purified enzyme, 2006 set, primary screen (AID 1141).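 Also: cell-free assay with purified firefly luciferase at 100 ng per well in PBS; test concentration not given here.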 To be noted: purified firefly luciferase, SteadyGlo luminescence, 30 min; higher = more signal, called active from +8 up or from −8 down.

Chain of Concanavalin-A (Canavalia ensiformis) (P02866 whole entry, looked up): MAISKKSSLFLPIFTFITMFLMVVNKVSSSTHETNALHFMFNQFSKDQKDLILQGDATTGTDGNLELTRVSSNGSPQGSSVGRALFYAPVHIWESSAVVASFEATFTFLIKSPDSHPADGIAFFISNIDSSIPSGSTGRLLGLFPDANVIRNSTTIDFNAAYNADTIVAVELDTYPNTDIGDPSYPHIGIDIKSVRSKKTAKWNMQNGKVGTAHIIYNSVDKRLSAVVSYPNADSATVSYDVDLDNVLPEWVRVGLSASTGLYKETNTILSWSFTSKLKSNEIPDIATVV
Chain of Luciferin 4-monooxygenase (Photinus pyralis) (P08659 whole entry, looked up): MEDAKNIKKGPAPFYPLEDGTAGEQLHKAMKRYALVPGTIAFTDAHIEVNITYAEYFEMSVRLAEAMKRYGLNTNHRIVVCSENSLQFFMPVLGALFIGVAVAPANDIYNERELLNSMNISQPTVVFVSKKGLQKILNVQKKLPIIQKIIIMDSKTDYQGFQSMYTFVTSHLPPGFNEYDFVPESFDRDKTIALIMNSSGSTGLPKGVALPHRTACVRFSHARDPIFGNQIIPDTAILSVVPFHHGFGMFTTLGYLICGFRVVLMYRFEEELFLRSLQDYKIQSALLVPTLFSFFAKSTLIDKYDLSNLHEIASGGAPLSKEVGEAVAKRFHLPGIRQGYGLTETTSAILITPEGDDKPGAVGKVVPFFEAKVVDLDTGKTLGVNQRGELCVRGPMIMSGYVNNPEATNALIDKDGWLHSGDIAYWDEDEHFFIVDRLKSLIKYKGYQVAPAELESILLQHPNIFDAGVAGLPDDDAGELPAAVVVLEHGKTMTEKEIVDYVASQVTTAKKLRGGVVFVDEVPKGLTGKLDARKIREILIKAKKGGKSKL
Chain of Focal adhesion kinase 1 (Homo sapiens) (Q05397 whole entry, looked up): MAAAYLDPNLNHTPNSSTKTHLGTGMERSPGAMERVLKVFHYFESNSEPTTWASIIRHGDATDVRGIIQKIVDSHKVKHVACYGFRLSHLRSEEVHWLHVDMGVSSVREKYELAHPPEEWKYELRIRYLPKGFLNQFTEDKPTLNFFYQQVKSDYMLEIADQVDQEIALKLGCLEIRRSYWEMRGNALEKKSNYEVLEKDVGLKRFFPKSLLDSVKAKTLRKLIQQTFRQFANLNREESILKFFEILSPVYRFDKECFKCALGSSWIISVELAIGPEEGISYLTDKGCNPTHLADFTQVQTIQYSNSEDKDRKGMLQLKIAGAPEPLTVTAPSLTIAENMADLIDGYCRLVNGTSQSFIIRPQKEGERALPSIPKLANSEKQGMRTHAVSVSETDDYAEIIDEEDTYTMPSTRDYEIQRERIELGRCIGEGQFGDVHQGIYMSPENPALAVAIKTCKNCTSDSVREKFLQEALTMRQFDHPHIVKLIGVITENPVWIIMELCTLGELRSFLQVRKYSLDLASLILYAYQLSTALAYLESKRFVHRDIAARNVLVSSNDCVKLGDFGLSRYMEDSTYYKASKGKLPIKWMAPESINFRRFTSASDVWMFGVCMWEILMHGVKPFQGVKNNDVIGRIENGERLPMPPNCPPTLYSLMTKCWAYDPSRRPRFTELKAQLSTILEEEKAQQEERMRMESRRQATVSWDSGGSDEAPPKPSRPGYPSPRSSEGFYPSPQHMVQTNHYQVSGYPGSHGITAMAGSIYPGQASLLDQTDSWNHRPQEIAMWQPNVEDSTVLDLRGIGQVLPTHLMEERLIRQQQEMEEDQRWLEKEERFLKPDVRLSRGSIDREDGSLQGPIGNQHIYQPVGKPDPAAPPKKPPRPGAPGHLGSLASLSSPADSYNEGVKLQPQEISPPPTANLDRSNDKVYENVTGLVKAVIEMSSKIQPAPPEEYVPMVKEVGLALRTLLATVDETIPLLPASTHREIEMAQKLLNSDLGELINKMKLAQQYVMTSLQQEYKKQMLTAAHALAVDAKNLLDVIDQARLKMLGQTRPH
Chain of Fibroblast growth factor 2 (Homo sapiens) (P09038 whole entry, looked up): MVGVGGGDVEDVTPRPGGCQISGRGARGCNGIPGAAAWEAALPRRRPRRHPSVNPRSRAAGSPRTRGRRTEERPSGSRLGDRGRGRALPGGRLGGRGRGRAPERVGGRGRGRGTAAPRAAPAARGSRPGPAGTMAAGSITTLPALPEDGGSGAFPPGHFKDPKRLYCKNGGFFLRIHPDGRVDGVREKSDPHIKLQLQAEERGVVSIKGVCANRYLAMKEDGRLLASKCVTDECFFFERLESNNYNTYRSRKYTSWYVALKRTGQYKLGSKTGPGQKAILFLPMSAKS

Consider `[N-]=[N+]=Nc1ccccc1C[C@]1(C(N)=O)COC(c2ccc(OCCCO)cc2)=N1`, for which the composite z-score with Albumin (Bos taurus) was found to be 0.66; in assay [2], 0.148; in assay [3] it was 0.105; in assay [4], 0.77; in [5] it was 2.98; in assay [6], 1.46. In addition, the composite z-score with Sam68 (KHDRBS1) is 0.0271; in [7], -0.324; in assay [8], -0.401; in [9], 0.809; in [10] it was -0.835; in assay [11] it was 0.214. Further, the composite z-score was -0.445 in [12]; 0.91 in assay [13]; -0.261 in assay [14]; -0.954 with Lefty1; 0.99 in assay [16]. Besides, in [1], the composite Z-score was 0.745 (inactive). The z-score in [15] is -0.566; in [17], -8.73 (active).

`COC(=O)[C@@]1(Cc2ccc(OC)cc2)[C@@H]2[C@@H](CC(=O)[C@H]2CC(=O)C(=O)N(C)C)CN1C(=O)c1ccccc1`: the composite z-score with Albumin (Bos taurus) turned out to be 0.964; in [2], 1.52; in [3], 0.732; in assay [4], 0.617; in assay [5], 3.17; in [6] it was 0.505. Also, the composite z-score in the assay on Sam68 (KHDRBS1) was 1.32; in [7], -0.875; in assay [8], 1.13; in assay [9], 2.06; in assay [10], 1.24; in assay [11], 0.462. Also, the composite z-score in assay [12] is 1; in assay [13] it was 0.594; in assay [14] it was 0.153; in the assay on Lefty1 it was -0.477; in assay [16], 1.34. Also, in assay [1], the composite Z-score was 0.289 (inactive). For the same molecule, the z-score in assay [15] is 0.257; in [17], -0.273 (inactive).

In the case of `Cc1ccc(S[C@]2(C(=O)NCC(C)C)CC(=O)N(C(C)C)[C@@H]2c2ccc(CO)cc2I)cc1`, the composite z-score with Albumin (Bos taurus) is -0.0268; in [2] it was -0.019; in [3] it was -0.057; in assay [4], 0.56; in assay [5], 1.07; in [6], 0.801. Moreover, the composite z-score was -0.236 in the assay with Sam68 (KHDRBS1); -0.802 in [7]; -1.16 in assay [8]; -1.38 in [9]; -0.807 in assay [10]; -0.0038 in [11]. Also, the composite z-score in assay [12] was -0.942; in assay [13], -0.888; in [14], 0.101; in the assay on Lefty1, -1.16; in assay [16] it was -0.353. Further, the composite Z-score in [1] is 0.849 (inactive). Also, the z-score was -0.294 in [15] and -0.965 (inactive) in assay [17].

Turning to `C=CCNC(=O)[C@@H]1[C@H]2C(=O)O[C@H](c3ccccc3)[C@H](c3ccccc3)N2[C@H](c2ccc(OCCO)cc2)[C@@]12C(=O)Nc1ccc(C#CCNC(N)=O)cc12`, the composite z-score in the assay with Albumin (Bos taurus) was 0.567; in assay [2] it was -0.076; in assay [3], -0.13; in [4], 0.336; in [5], 0.813; in [6], 0.268. Moreover, the composite z-score is 1.33 in the assay on Sam68 (KHDRBS1); -0.822 in assay [7]; 0.6 in assay [8]; 0.156 in assay [9]; -0.0352 in [10]; 0.0378 in assay [11]. For the same molecule, the composite z-score in assay [12] is 0.75; in [13] it was 0.593; in assay [14] it was -0.187; in the assay with Lefty1 it was -0.0354; in assay [16], 0.671. In addition, the composite Z-score in [1] is 0.0324 (inactive). Besides, the z-score in assay [15] was -0.844; in assay [17], -0.851 (inactive).

On to `CCCCN1CC=CC23O[C@@H]4/C=C\CCCOC(=O)C4[C@H]2C(=O)N(CCCCCCO)[C@@H]3C1=O` (stereo not given in full), for which the composite z-score in the assay with Albumin (Bos taurus) is -0.768; in assay [2], -0.165; in assay [3], -0.172; in [4], 0.83; in [5], 1.66; in assay [6], 1.17. For the same molecule, the composite z-score was 0.177 in the assay with Sam68 (KHDRBS1); -1.87 in [7]; -0.535 in assay [8]; 0.193 in [9]; -0.0399 in assay [10]; 0.0326 in [11]. In addition, the composite z-score was -1.21 in [12]; -1.02 in assay [13]; -0.621 in [14]; -0.331 in the assay on Lefty1; -0.13 in assay [16]. Besides, the composite Z-score in assay [1] was 0.276 (inactive). The z-score is 1.56 in assay [15] and -0.0067 (inactive) in [17].
